# Values joined by “and” are separate entries in the source; they are usually repeats but may differ in a detail not shown here. Equal entries are not always repeated. Records with an inconclusive call do not appear. Values without a mark were called inactive. Active and inactive are the calls of the source. Calls come from the whole dose curve; as a rule, active = well fitted curve in the direction sought with a large enough effect; inconclusive = small, poorly fitted or top-dose-only effect, or another doubt; inactive = no such curve, though single readings can be large; an effect the other way counts as inactive or inconclusive.
# Tests used:
# [1] = Viability qHTS for spleen associated tyrosine kinase inhibitor (SYKi) naive MV4-11 cells (AID 1963823); note: nearly all actives have a fitted effect of over 40% in size
# Summary of the method: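 Seeding of 500 SYKi-naive MV4-11 cells per well onto pre-dispensed compounds preceded a 72 hr incubation at 37 C. Luminescent CellTiter-Glo signal, read after 10 min at room temperature, reflected viable cells.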
# [2] = Viability qHTS for spleen associated tyrosine kinase inhibitor (SYKi) drug resistant MV4-11 cells (AID 1963824); note: nearly all actives have a fitted effect of over 35% in size
# Summary of the method: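 SYK-inhibitor-resistant MV4-11 AML cells were seeded at 500 per well onto compound and cultured 72 hours (37 °C, 5% CO2). CellTiter-Glo was then added, and after 10 min at room temperature, luminescence gave viability.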
# [3] = Quantitative highthroughput screen to assess conditional lethalithy of P12 Ichikawa cells grown in Human Plasma-Like Medium with dialyzed fetal bovine serum (HPLM+ds) (AID 1963879); conditions: Potency: viability; note: nearly all actives have a fitted effect of over 35% in size; for Viability: series mostly up to about 46 µM
# Summary of the method: (§1)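 Each medium arm—HPLM with 10% dialyzed FBS, or RPMI1640 with 5 mM glucose and 10% untreated or dialyzed FBS—was screened against an 11-point, 3-fold compound titration for 48 h at 37 °C, with CellTiter-Glo luminescence as endpoint.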
# [4] = Quantitative highthroughput screen to assess conditional lethalithy of P12 Ichikawa cells grown in RPMI1640 with dialyzed fetal bovine serum (RPMI+ds) (AID 1963880); conditions: Potency: P12-Ichikawa viability; note: nearly all actives have a fitted effect of over 35% in size;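 for Viability: 100% = DMSO wells and 0% = empty wells on each plate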
# Summary of the method: as §1
# [5] = Quantitative highthroughput screen to assess conditional lethalithy of P12 Ichikawa cells grown in RPMI1640 with untreated serum (RPMI+s) (AID 1963881); conditions: Potency: viability; note: nearly all actives have a fitted effect of over 35% in size;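 for Viability: series mostly up to about 46 µM; 100% = DMSO wells and 0% = empty wells without cells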
# Summary of the method: as §1
# [6] = Quantitative highthroughput screen to assess conditional lethalithy of SEM cells grown in Human Plasma-Like Medium with dialyzed fetal bovine serum (HPLM+ds) (AID 1963882); note: nearly all actives have a fitted effect of over 35% in size; for Viability: series mostly up to about 46 µM
# Summary of the method: as §1
# [7] = Quantitative highthroughput screen to assess conditional lethalithy of SEM cells grown in RPMI1640 with unreated serum (RPMI+s) (AID 1963883); note: nearly all actives have a fitted effect of over 35% in size
# Summary of the method: as §1
# [8] = Quantitative highthroughput screen to assess conditional lethalithy of SEM cells grown in RPMI1640 with dialyzed fetal bovine serum (RPMI+ds) (AID 1963884); note: nearly all actives have a fitted effect of over 35% in size
# Summary of the method: as §1
# [9] = Cellular viability qHTS for adrenocortical cancer (ACC) cell line SW-13 (AID 1963989); conditions: SW-13 ACC cells viability, CellTiter-Glo, 48 h; activity (max response): active compounds read low; note: nearly all actives have a fitted effect of over 65% in size;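 for activity (max response): cells grown in serum-free medium with ITS supplement; % is set by controls: 0 for no effect and ±100 for the full control effect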
# Summary of the method: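 Luminescent ATP read-out (CellTiter-Glo, 20 min at room temperature) measured metabolically competent SW-13 cells after 48 h compound treatment. Final concentrations spanned up to 46 uM; bortezomib served as positive control.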
# [10] = Cellular viability qHTS for adrenocortical cancer (ACC) cell line NCI-H295R (AID 1963990); note: nearly all actives have a fitted effect of over 60% in size
# Summary of the method: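 IC50 and maximal efficacy derive from four-parameter logistic modelling of titration curves, with reads scaled between DMSO-only wells (0%) and doxorubicin hydrochloride (100% inhibition). Compounds spanned up to 46 uM over 48 h.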
# [11] = Quantitative highthroughput screen to assess conditional lethalithy of NOMO1 cells grown in Human Plasma-Like Medium with dialyzed fetal bovine serum (HPLM+ds) (AID 1963878); note: nearly all actives have a fitted effect of over 35% in size
# Summary of the method: as §1
# Potency is the fitted concentration of half-maximal effect.
SMILES,Potency [1],Potency [2],Potency [3],Potency [4],Potency [5],Potency [6],Potency [7],Potency [8],activity (max response) [9],Potency [9],Potency [10],Potency [11]
CN[C@@H]1CN(c2ccc3c(=O)c(C(=O)O)cn(-c4nccs4)c3n2)C[C@@H]1OC,0.407 µM (active),0.512 µM (active),14.4 µM (active),8.12 µM (active),6.45 µM (active),6.45 µM (active),1.44 µM (active),2.04 µM (active),-14.5%,–,–,–
COc1cccc2c(NCc3ccccc3)nc(-n3c(N)nc4ccccc43)nc12,2.35 µM (active),2.91 µM (active),16.6 µM (active),18.7 µM (active),16.6 µM (active),9.35 µM (active),5.9 µM (active),14.8 µM (active),–,3.16 µM (active),5.62 µM (active),–
CN[C@H]1CCc2cc(OC)c(OC)c(OC)c2-c2ccc(OC)c(=O)cc21,0.0934 µM (active),0.0934 µM (active),0.0118 µM (active),0.0105 µM (active),0.0105 µM (active),0.0066 µM (active),0.0083 µM (active),0.0074 µM (active),–,0.1 µM (active),0.0891 µM (active),–
Cn1cnc(-c2cc3nccc(Oc4ccc(NC(=S)NC(=O)Cc5ccccc5)cc4F)c3s2)c1,0.0259 µM (active),36.6 nM (active) and 166 nM (active),23.5 µM (active),18.7 µM (active),18.7 µM (active),0.59 µM (active),–,–,–,22.4 µM (active),14.1 µM (active),–
C[C@H](Cc1ccc(O)c(O)c1)[C@@H](C)Cc1ccc(O)c(O)c1,1.46 µM (active),1.86 µM (active) and 1.03 µM (active),20.9 µM (active),16.6 µM (active),18.7 µM (active),–,–,–,–,–,–,–
O=C(Nc1nc2cccc(-c3ccc(CN4CCS(=O)(=O)CC4)cc3)n2n1)C1CC1,2.59 µM (active) and 5.25 µM (active),2.91 µM (active) and 7.42 µM (active),–,–,–,–,–,–,–,25.1 µM (active),28.2 µM (active),23.5 µM (active)
NC(=NCCCCCCN=C(N)N=C(N)Nc1ccc(Cl)cc1)N=C(N)Nc1ccc(Cl)cc1,2.35 µM (active),2.63 µM (active),inactive,–,20.9 µM (active),–,–,–,–,3.98 µM (active),17.8 µM (active),–
Cc1nc2c(-c3cnc(N)nc3)nc(N3CCOCC3)nc2n1C(C)C,0.209 µM (active),326 nM (active) and 468 nM (active),0.0029 µM (active),–,0.0186 µM (active),–,–,–,–,–,0.562 µM (active),–
Nc1ncnc2c1c(-c1cccc(OCc3ccccc3)c1)cn2C1CC(CN2CCC2)C1 (stereo unspecified),0.58 µM (active),0.92 µM (active),inactive,inactive,inactive,–,–,–,12.1%,–,inactive,–
Clc1cccc(-c2nnnn2Cc2cccnc2)c1Cl,inactive,inactive,7.43 µM (active),–,1.32 µM (active),–,–,–,–,–,–,–
COc1cc([C@@H]2c3cc4c(cc3[C@H](O)[C@H]3COC(=O)[C@H]23)OCO4)cc(OC)c1OC,26.6 nM (active) and 26.3 nM (active),37.6 nM (active) and 37.2 nM (active),0.0019 µM (active),0.0021 µM (active),0.0021 µM (active),0.0026 µM (active),0.0019 µM (active),0.0026 µM (active),–,9.2 nM (active) and 44.7 nM (active),7.3 nM (active) and 50.1 nM (active),–
C[C@]1(CO)CN(c2cc(C(=O)Nc3ccc4c(c3)-c3c(c(C(N)=O)nn3-c3ccc(F)cc3)CC4)c(Cl)cn2)C[C@@]1(C)CO,3.66 µM (active),2.91 µM (active),16.6 µM (active),–,16.6 µM (active),18.7 µM (active),–,18.7 µM (active),–,–,–,–
CCCC1OC2C[C@@H]3[C@H]4CCC5=CC(=O)C=C[C@]5(C)[C@H]4C(O)C[C@]3(C)[C@]2(C(=O)CO)O1 (stereo partly specified),16.6 µM (active),7.42 µM (active),–,0.0132 µM (active),–,–,–,0.132 µM (active),-12.3%,–,inactive,–
CN(C)CCc1c[nH]c2ccc(CS(=O)(=O)N3CCCC3)cc12,inactive,inactive,–,–,inactive,inactive,5.9 µM (active),14.8 µM (active),-4.49% and 5.74%,–,inactive,–
COc1ccc(CCN(C)CCCOc2ccc(S(=O)(=O)c3[nH]c4ccccc4c3C(C)C)cc2)cc1OC,7.42 µM (active),6.61 µM (active),inactive,–,–,–,–,–,–,28.2 µM (active),11.2 µM (active),–
Cn1c2ccccc2c2c3c(c4c5ccccc5n(CCC#N)c4c21)CNC3=O,0.0651 µM (active),0.259 µM (active),–,–,–,0.372 µM (active),0.526 µM (active),0.418 µM (active),–,–,3.55 µM (active),–
O=C(NOCC1CC1)c1ccc(F)c(F)c1Nc1ccc(I)cc1Cl,3.76 µM (active),3.35 µM (active) and 2.91 µM (active) and 2.35 µM (active),–,–,2.64 µM (active),7.43 µM (active),–,–,–,10.3 µM (active) and 4.47 µM (active),3.26 µM (active) and 6.31 µM (active),–
